Outcome data for two compounds are collected here from PubChem BioAssay AID2284374 (EPA ToxCast).

Molecules are shown by their SMILES. Records with an inconclusive call do not appear. Activity calls are given as the source filed them. How the source made its calls: active means hit-call score of the fitted dose curve at least 0.9, where 1 is the maximum; inconclusive means response in the unintended direction; inactive means score below 0.9.

human Peroxisome Proliferator-activated Receptor delta (PPARd), PPARD (gene 5467), sequence (Q03181 whole entry, looked up): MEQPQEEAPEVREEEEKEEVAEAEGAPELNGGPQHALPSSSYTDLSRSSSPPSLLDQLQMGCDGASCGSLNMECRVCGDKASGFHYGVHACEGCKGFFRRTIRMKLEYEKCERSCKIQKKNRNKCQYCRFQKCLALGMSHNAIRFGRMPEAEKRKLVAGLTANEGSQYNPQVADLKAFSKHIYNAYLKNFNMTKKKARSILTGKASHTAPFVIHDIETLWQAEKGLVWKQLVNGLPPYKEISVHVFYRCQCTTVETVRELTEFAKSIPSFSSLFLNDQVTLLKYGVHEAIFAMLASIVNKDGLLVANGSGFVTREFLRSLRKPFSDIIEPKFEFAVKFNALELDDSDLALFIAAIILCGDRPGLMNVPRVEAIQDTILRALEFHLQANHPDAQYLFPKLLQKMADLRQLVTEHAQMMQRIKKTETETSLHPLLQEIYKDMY

This assay addresses human Peroxisome Proliferator-activated Receptor delta (PPARd), PPARD (gene 5467) (UniProt Q03181). In words: ERF_US_NR_hPPARD: Eurofins (ERF) Nuclear Receptor (NR) Cell Based Protein-Protein Interaction LeadHunter Assay for human Peroxisome Proliferator-activated Receptor delta (PPARd) Agonism. Here is the method: ERF_US_NR_hPPARD is a cell-based, single-readout assay that uses extracted gene-proteins in a cell-line assay. Measurements were taken 5 hours after chemical dosing in a 384-well plate. See PPARdelta Human NHR Cell Based Agonist Protein-Protein Interaction Assay, DiscoverX.ERF_US_NR_hPPARD is an assay component calculated from the ERF_US_NR_hPPARD assay. It is designed to measure radioligand binding using a type of binding reporter as detected by scintillation counting with radiometry technology.Data from the assay component ERF_US_NR_hPPARD was analyzed at the assay endpoint, ERF_US_NR_hPPARD, in the positive analysis fitting direction relative to DMSO as the negative control and baseline of activity. Using a type of binding reporter, gain-of-signal activity can be used to understand changes in binding as they relate to gene PPARD. To generalize the intended target to other relatable targets, this assay endpoint is annotated to the nuclear receptor intended target family, where the subfamily is non-steroidal.
Cells were seeded in a total volume of 20 uL into white walled, 384-well microplates and incubated at 37C overnight prior to testing. Briefly, intermediate dilution of sample stocks was performed to generate 5X sample in assay buffer. 5 uL of 5X sample was added to cells and incubated at 37C for 300 minutes. […] The results are expressed as a percent efficacy of the control ligand.
Turning to `O=C(CC(=O)C(F)(F)C(F)(F)C(F)(F)F)c1cccs1`, the outcome was inactive.

Turning to `O=C(O)CCC(F)(F)C(F)(F)C(F)(F)F`, the compound was called inactive.
